# Test results reported in publication PMC5540273 (PLoS ONE, 2017).
# Assays:
# Conditions in all cases: concentration: 1 μM, replicates: in singlicate; n = 1
# [1] = test system: MRCKA
# [2] = test system: T1, MRCKB
# T1 construct: gene CDC42BPB
# [3] = test system: MST1R
# [4] = test system: T2, MST1
# T2 construct: gene STK4
# [5] = test system: T3, MST2
# T3 construct: gene STK3
# [6] = test system: T4, MST3
# T4 construct: gene STK24
# [7] = test system: MST4
# [8] = test system: MTOR
# [9] = test system: MUSK
# [10] = test system: MYLK2
# 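Further: KINOMEscan kinase panel screen.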
structure (smiles),measurement,setting,value
O=C(Nc1n[nH]c2nc(-c3ccco3)c(Br)cc12)c1ccc(CN2CCCC2)cc1.O=C(O)[C@H](O)[C@@H](O)C(=O)O [SB-742352],%Inh,[1],0%
same,%Inh,[2],0%
same,%Inh,[3],0%
same,%Inh,[4],0%
same,%Inh,[5],17%
same,%Inh,[6],0%
same,%Inh,[7],9%
same,%Inh,[8],0%
same,%Inh,[9],9%
same,%Inh,[10],96.3%
CC(C)(C)c1ccc(-n2cnc3c(N)ncnc32)cc1 [SKF-97263],%Inh,[1],0%
same,%Inh,[2],3%
same,%Inh,[3],17%
same,%Inh,[4],13%
same,%Inh,[5],18%
same,%Inh,[6],0%
same,%Inh,[7],0%
same,%Inh,[8],15%
same,%Inh,[9],0%
same,%Inh,[10],0%
COc1ccc(NC(=O)Nc2ccc(C)c(-c3ccc(C(=O)Nc4ccncc4)cc3)c2)cc1 [GSK1398475],%Inh,[1],19%
same,%Inh,[2],0%
same,%Inh,[3],36%
same,%Inh,[4],0%
same,%Inh,[5],0%
same,%Inh,[6],0%
same,%Inh,[7],0%
same,%Inh,[8],4%
same,%Inh,[9],0%
same,%Inh,[10],0%
C[C@H]1CC[C@@H](C(=O)Nc2ccccc2)CN1c1cc(-c2ccc3c(N)n[nH]c3c2)nc(N)n1 [GSK2283293],%Inh,[1],65%
same,%Inh,[2],0%
same,%Inh,[3],17%
same,%Inh,[4],0%
same,%Inh,[5],0%
same,%Inh,[6],0%
same,%Inh,[7],0%
same,%Inh,[8],8%
same,%Inh,[9],13%
same,%Inh,[10],1%
Oc1ccc2ncnc(Nc3ccc(OCc4ccccc4)cc3)c2c1 [GI262866],%Inh,[1],12%
same,%Inh,[2],0%
same,%Inh,[3],13%
same,%Inh,[4],59%
same,%Inh,[5],0%
same,%Inh,[6],0%
same,%Inh,[7],0%
same,%Inh,[8],11%
same,%Inh,[9],17%
same,%Inh,[10],0%
Nc1nc(-c2ccccn2)c(-c2ccnc3ccccc23)s1 [GW548057],%Inh,[1],8%
same,%Inh,[2],0%
same,%Inh,[3],50%
same,%Inh,[4],0%
same,%Inh,[5],0%
same,%Inh,[6],16%
same,%Inh,[7],0%
same,%Inh,[8],31%
same,%Inh,[9],0%
same,%Inh,[10],9%
O=c1cc(N2CCOCC2)nc2n(Cc3cccc(Cl)c3)ccn12 [GSK2296823],%Inh,[1],7%
same,%Inh,[2],16%
same,%Inh,[3],17%
same,%Inh,[4],0%
same,%Inh,[5],11%
same,%Inh,[6],0%
same,%Inh,[7],0%
same,%Inh,[8],62%
same,%Inh,[9],11%
same,%Inh,[10],2%
FC(F)(F)c1ccc(-c2cc(-c3c[nH]nc3-c3ccccn3)ccn2)cc1 [GW599550],%Inh,[1],19%
same,%Inh,[2],0%
same,%Inh,[3],33%
same,%Inh,[4],17%
same,%Inh,[5],8%
same,%Inh,[6],8%
same,%Inh,[7],0%
same,%Inh,[8],13%
same,%Inh,[9],14%
same,%Inh,[10],13%
CN1CCC(n2cnc(-c3ccc(F)cc3)c2-c2ccnc(NC3CCNCC3)n2)CC1 [SB-229482],%Inh,[1],6%
same,%Inh,[2],0%
same,%Inh,[3],33%
same,%Inh,[4],3%
same,%Inh,[5],24%
same,%Inh,[6],0%
same,%Inh,[7],0%
same,%Inh,[8],0%
same,%Inh,[9],0%
same,%Inh,[10],21%
Cn1cc(-c2ccc3c(c2)CCN3C(=O)Cc2cccc(C(F)(F)F)c2)c2c(N)ncnc21 [GSK2606414],%Inh,[1],0%
same,%Inh,[2],0%
same,%Inh,[3],6%
same,%Inh,[4],14%
same,%Inh,[5],0%
same,%Inh,[6],0%
same,%Inh,[7],0%
same,%Inh,[8],0%
same,%Inh,[9],6%
same,%Inh,[10],24%
Nc1nc(-c2ccc3c(N)n[nH]c3c2)cc(N2CCCCC2)n1 [GSK2228768],%Inh,[1],0%
same,%Inh,[2],0%
same,%Inh,[3],11%
same,%Inh,[4],0%
same,%Inh,[5],0%
same,%Inh,[6],0%
same,%Inh,[7],0%
same,%Inh,[8],0%
same,%Inh,[9],3%
same,%Inh,[10],0%
NC(=O)c1sc(-n2cnc3ccccc32)cc1OCc1ccccc1F [GSK1024306],%Inh,[1],17%
same,%Inh,[2],0%
same,%Inh,[3],9%
same,%Inh,[4],0%
same,%Inh,[5],0%
same,%Inh,[6],0%
same,%Inh,[7],0%
same,%Inh,[8],19%
same,%Inh,[9],0%
same,%Inh,[10],7%
COC(=O)c1c(-c2ccccc2)c2cc(Cl)ccc2c(=O)n1Cc1ccc(S(C)(=O)=O)cc1,%Inh,[1],0%
same,%Inh,[2],0%
same,%Inh,[3],24%
same,%Inh,[4],1%
same,%Inh,[5],18%
same,%Inh,[6],7%
same,%Inh,[7],0%
same,%Inh,[8],0%
same,%Inh,[9],0%
same,%Inh,[10],0%
Cl.c1ccc(Cn2ccc3cc(Nc4ncnc5ccccc45)ccc32)cc1 [GW275568],%Inh,[1],7%
same,%Inh,[2],11%
same,%Inh,[3],43%
same,%Inh,[4],0%
same,%Inh,[5],22%
same,%Inh,[6],17%
same,%Inh,[7],0%
same,%Inh,[8],16%
same,%Inh,[9],11%
same,%Inh,[10],19%
CNc1nccc(-c2c(-c3ccc(F)cc3)ncn2CCCN2CCOCC2)n1 [SB-222516],%Inh,[1],8%
same,%Inh,[2],0%
same,%Inh,[3],0%
same,%Inh,[4],0%
same,%Inh,[5],14%
same,%Inh,[6],14%
same,%Inh,[7],0%
same,%Inh,[8],11%
same,%Inh,[9],0%
same,%Inh,[10],0%
CCCc1ccc(S(=O)(=O)NC2CCN(c3ccnc(Nc4ccc(OC)cc4)n3)C2)cc1 (centres unmarked) [GSK1379737],%Inh,[1],10%
same,%Inh,[2],0%
same,%Inh,[3],39%
same,%Inh,[4],65%
same,%Inh,[5],0%
same,%Inh,[6],0%
same,%Inh,[7],0%
same,%Inh,[8],28%
same,%Inh,[9],9%
same,%Inh,[10],0%
COc1ccc(NC(=O)c2ccc(-c3cc(-c4nnc(C)o4)ccc3C)cc2)cc1 [GW595885],%Inh,[1],0%
same,%Inh,[2],3%
same,%Inh,[3],34%
same,%Inh,[4],0%
same,%Inh,[5],0%
same,%Inh,[6],0%
same,%Inh,[7],0%
same,%Inh,[8],14%
same,%Inh,[9],12%
same,%Inh,[10],0%
